Results on 40 compounds are retold here after PubChem BioAssay (EPA / NIEHS).

Activity calls are given as the source filed them. The calls were made as follows: active = hit-call score of the fitted dose curve at least 0.9, where 1 is the maximum; inactive = score below 0.9.

Read-out in the experiment: catalase (CAT), CAT (gene 847)
The experiment can be described thus: LTEA_HepaRG_CAT: Life Technologies and Expression Analysis (LTEA) Assay for catalase (CAT) using HepaRG (AID 2283452).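 As to AC50: TaqMan qRT-PCR signal normalized to ACTB GAPDH and POLR2A housekeeping genes.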 The settings on record: mRNA level, 48 h; actives raise or lower the signal. The method, then:
LTEA_HepaRG is a cell based, multiplexed-readout assay that uses HepaRG, a human liver cell line, with measurements taken at 48 hours after chemical dosing on a 96-well plate.LTEA_HepaRG_CAT is one of 102 assay component(s) measured in the LTEA HepaRG cell culture assay. It is a marker of Oxidative Stress.Data from the assay component LTEA_HepaRG_CAT was analyzed into 1 endpoint. This assay endpoint, LTEA_HepaRG_CAT, was analyzed with bidirectional fitting relative to DMSO as the negative control and baseline of activity. Using a type of inducible reporter, measures of mRNA induction for gain or loss-of-signal activity can be used to understand regulation of transcription factor activity. To generalize the intended target to other relatable targets, this assay endpoint is annotated to the catalase intended target family, where the subfamily is oxidative stress.
A total of 1060 chemcials from the ToxCast library were tested in eight-point concentration-response experiments. Cell culture and cytotoxicity assays were conducted at Thermo Fisher Scientific's Custom Services facility (Madison, WI). A single lot of human HepaRG cells (Thermo Fisher Scientific, Frederick, MD) was used for the cell culture experiments. 96-well format collagen type I coated plates of human HepaRG cells were prepared using established methods. Briefly, cryopreserved HepaRG cells were thawed, plated at a density of approximately 100,000 cells/well in HepaRG Thaw, Plate, and General Purpose media (HPRG770, Thermo Fisher Scientific), and incubated for 48 hours. 0.5% DMSO was selected as vehicle control to balance the requisite need of DMSO in HepaRG cultures to maintain differentiation (for example, baseline metabolism, proportions of hepatocytes vs. cholangiocytes), while enabling further hepatic receptor pathway activation (for example, PXR and CAR) in response to chemical exposure. 48 hours after plating, the culture medium was replaced with HepaRG Serum-Free Incudtion Media. Cells were exposed to each test chemical in duplicate and maintained in CO2 incubators for another 48 hours. Chemical plates were thawed to room temperature and 200x concentrations of treatment groups were prepared. 8-point conentration-reponse curves were made with the highest exposure at 100 uM, followed by half-log dilutions, all in 0.5% DMSO. Each test plate contained variouse controls, induction positive controls (1mM phenobarbital), cytotoxicity positive controls ([…] aflatoxin B1), vehicle controls (0.5% DMSO), and total lysis controls (0.5% DMSO). Cell morphology images were taken using an Essen IncuCyte FLR automated microscope, with six 96-well plates imaged in about 24 minutes. Images were captured and exported and JPEG files. Spent culture media was transfered to black-well plates for the LDH assay, and remaining media was sorted at -80 C for later use. Cells were treated with RLT buffer and frozen until shipped for gene expression analysis. Total RNA was isolated from the cell suspension in 75 uL of Buffer RLT (Qiagen, Germantown, MD 20874) by Quintiles/Expression Analysis (Durham, NC) using a custom isolation procedure. Total RNA from each plate well was transferred to a preamplification plate. Fluidigm's 96.96 Dynamic ArrayTM (Fluidigm, Amsterdam, the Netherlands) technology was used for gene expression analyses by quantitative reverse transcription polymerase chain reaction (qRT-PCR, performed by Quintiles/Expression Analysis, Durham, NC)89. Standard TaqManTM Assays (Applied Biosystems/ThermoFisher Scientific, Foster City, CA) were used to assess the expression of 93 genes selected based on their selectivity and sensitivity to important hepatic receptors known to be modulated by environmental chemicals; importance in human hepatocyte functionality; and hepatotoxicity. […]
For `CN(C)CCCN(C)CCCN(C)C`, the call was inactive.
Turning to `CC(=O)OC1CC(C)OC(C)O1` (stereo not given), the compound was classed as inactive.
Still for that read-out and setting: under `CSc1ccc(Oc2ccc(S(N)(=O)=O)cc2CN(C)C)cc1C` stands “inactive”.
For the compound `O=C1OC(c2ccc(O)cc2)(c2ccc(O)cc2)c2ccccc21`, the AC50 is 69.2 µM (active).
Consider `Cc1cn([C@H]2C=C[C@@H](CO)O2)c(=O)[nH]c1=O`, for which the outcome was inactive.
Regarding `Nc1nc(Cl)nc2c1ncn2[C@H]1C[C@H](O)[C@@H](CO)O1`, the AC50 was 0.887 µM (active).
On the same count and under the same terms, under `CCc1cc(C2=C(C(=O)O)N(c3ccccc3C(F)(F)F)S(=O)(=O)c3ccccc32)cc2c1OCO2` stands 50 µM (active).
For the compound `CCCCCCCCCC[N+](C)(C)[O-]`, the call was inactive.
`CCCCCCC(C=O)=Cc1ccccc1`: the outcome was inactive.
The same measure, in the same setting: as for `NC=O`, the entry is “inactive”.
Regarding `COC(=O)[C@H]1[C@H]2C[C@@H]3c4[nH]c5cc(OC)ccc5c4CCN3C[C@H]2C[C@@H](OC(=O)c2cc(OC)c(OC)c(OC)c2)[C@@H]1OC`, the AC50 was 42.2 µM (active).
For the compound `CC(N)=O`, the compound was classed as inactive.
Regarding `CCOCCOCCO`, the compound was classed as inactive.
In the case of `O=C(NS(=O)(=O)/C=C/c1cccs1)c1ccc(F)cc1Br`, the result was inactive.
Regarding `CCCCCCCCCCCCCCOS(=O)(=O)O`, the call was inactive.
The same measure, in the same setting: under `C=CCCCCCCCCCCCC` stands “inactive”.
Same read-out and setting: under `CC1(C)C(=O)NC(=O)N1CO` stands “inactive”; under `CO[C@@H]1COCC[C@@H]1N[C@@H]1CC[C@@](C(=O)N2CCc3ncc(C(F)(F)F)cc3C2)(C(C)C)C1`, “inactive”; under `Cc1occc(=O)c1O`, “inactive”.
The same measure, in the same setting: under `CC(=O)CC(c1ccccc1)c1c(O)c2ccccc2oc1=O` (stereo not given) stands “inactive”; under `O=C(O)CC(O)(CC(=O)O)C(=O)O`, “inactive”.
Regarding `OCC(O)CO`, the outcome was inactive.
`Cc1c(C)c2c(c(C)c1O)CCC(C)(COc1ccc(CC3SC(=O)NC3=O)cc1)O2` (stereo not given): the AC50 was 50 µM (active).
The same measure, in the same setting: under `CCc1nc(N)nc(N)c1-c1ccc(Cl)cc1` stands 30.6 µM (active); under `CC(C)NCC(O)c1ccc(O)c(O)c1` (stereo not given), 0.2 µM (active).
Consider `CC(C)c1cccc(C(C)C)c1NC(=O)NS(=O)(=O)c1cc(C(C)(C)O)co1`, for which the compound was classed as inactive.
The same measure, in the same setting: as for `CC(=O)S[C@H](C(=O)N[C@H]1Cc2ccccc2[C@H]2CCC[C@@H](C(=O)O)N2C1=O)C(C)C`, the entry is “inactive”; as for `CCCCC(CC)COP(=O)(OCC(CC)CCCC)OCC(CC)CCCC` (stereo not given), “inactive”; as for `O=C1c2c(O)cccc2Cc2cccc(O)c21`, “inactive”.
`Cc1cc(Cc2ccc(N)c(C)c2)ccc1N`: the compound was classed as inactive.
With `N[C@@H](Cc1c[nH]c2ccccc12)C(=O)O`, the result was inactive.
As to `O=C(O)c1cccnc1`, the result was inactive.
The same measure, in the same setting: under `COC(=O)CCCC(=O)OC` stands “inactive”.
On the same count and under the same terms, as for `CC(=O)OCC(COC(C)=O)OC(C)=O`, the entry is “inactive”; as for `C=CCc1ccc(OC)c(OC)c1`, “inactive”; as for `O=C1O[C@H]([C@H](O)CO)C(O)=C1O`, “inactive”.
Still for that read-out and setting: as for `NC1CCCCC1`, the entry is “inactive”.
As to `COC(=O)CCC(=O)OC`, the compound was called inactive.
Same read-out and setting: under `CC(=O)[C@@]1(O)CC[C@H]2[C@@H]3CCC4=CC(=O)CC[C@]4(C)[C@H]3CC[C@@]21C` stands “inactive”; under `Oc1ccccc1O`, “inactive”.

As a reminder, the AC50 is the concentration at which the activity in the assay is half-maximal.
